Reference: PubChem BioAssay (NCATS)
Records with an inconclusive call do not appear. Unless noted, calls come from the whole dose curve; as a rule, active = well fitted curve in either direction with a large enough effect (not every such curve was filed as active); inconclusive = small, poorly fitted or top-dose-only effect, or another doubt; inactive = flat fitted curve, though single readings scatter.

Tests used:
[1] = AP1 Signaling Pathway (AID 357); settings: ME-180 AP-1-bla reporter, EGF-induced, beta-lactamase ratio, 5 h; at 17.2 µM (top of the series) unless noted;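 note: ME-180 reporter cells stimulated with EGF at its EC50 level; % is set by controls: 0 for no effect and ±100 for the full control effect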
Procedure, shortened: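 Beta-lactamase reporter under AP-1 response element, ME-180 background. Stimulus: EC50 EGF. Compound exposure 5 h, 37 °C. Detection: CCF4, 2.5 h RT, 460/530 nm. Values: AC50 from titration.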

[2] = NFAT Signaling Pathway (AID 444); settings: Jurkat NFAT-bla M1, carbachol, beta-lactamase ratio, 5 h; at 17.2 µM (top of the series) unless noted;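 note: carbachol stimulus at about its EC50 of 1 µM final; % is set by controls: 0 for no effect and ±100 for the full control effect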
Procedure, shortened: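 Read-out: CCF4 FRET ratio (460 nm/530 nm) after 1 h RT dye loading, used for %activity and AC50 from titration series. Cells: Jurkat NFAT-β-lactamase/M1 line, treated with compound plus 1 uM carbachol for 5 h, 37 °C.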

[3] = Stat Signaling Pathway (AID 446); settings: ME-180 (cervical carcinoma) SIE beta-lactamase reporter, IL-6 stimulated, 5 h; at 17.2 µM (top of the series) unless noted;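 note: ME-180 cervical cancer cells given 40 pM IL-6 alongside compound; SIE-controlled beta-lactamase reporter measured as 460/530 nm FRET emission ratio; % is set by controls: 0 for no effect and ±100 for the full control effect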
Procedure, shortened: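 Normalization used AC90 stimulation (300 pM IL-6) and AC90 inhibition (125 nM pan-JAK inhibitor at 40 pM IL-6). The underlying signal is SIE-driven beta-lactamase in ME-180 cells after 5 h IL-6 exposure with compound.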

[4] = molecular target: Glucocorticoid receptor (Homo sapiens) (UniProt P04150); assay: GR-GFP Redistribution (AID 450;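 active = compounds whose dose series gives a full or clear partial fitted curve of increased nuclear translocation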; note: potency is the fitted concentration of half-maximal effect)
Glucocorticoid receptor (Homo sapiens), sequence (P04150 whole entry, looked up): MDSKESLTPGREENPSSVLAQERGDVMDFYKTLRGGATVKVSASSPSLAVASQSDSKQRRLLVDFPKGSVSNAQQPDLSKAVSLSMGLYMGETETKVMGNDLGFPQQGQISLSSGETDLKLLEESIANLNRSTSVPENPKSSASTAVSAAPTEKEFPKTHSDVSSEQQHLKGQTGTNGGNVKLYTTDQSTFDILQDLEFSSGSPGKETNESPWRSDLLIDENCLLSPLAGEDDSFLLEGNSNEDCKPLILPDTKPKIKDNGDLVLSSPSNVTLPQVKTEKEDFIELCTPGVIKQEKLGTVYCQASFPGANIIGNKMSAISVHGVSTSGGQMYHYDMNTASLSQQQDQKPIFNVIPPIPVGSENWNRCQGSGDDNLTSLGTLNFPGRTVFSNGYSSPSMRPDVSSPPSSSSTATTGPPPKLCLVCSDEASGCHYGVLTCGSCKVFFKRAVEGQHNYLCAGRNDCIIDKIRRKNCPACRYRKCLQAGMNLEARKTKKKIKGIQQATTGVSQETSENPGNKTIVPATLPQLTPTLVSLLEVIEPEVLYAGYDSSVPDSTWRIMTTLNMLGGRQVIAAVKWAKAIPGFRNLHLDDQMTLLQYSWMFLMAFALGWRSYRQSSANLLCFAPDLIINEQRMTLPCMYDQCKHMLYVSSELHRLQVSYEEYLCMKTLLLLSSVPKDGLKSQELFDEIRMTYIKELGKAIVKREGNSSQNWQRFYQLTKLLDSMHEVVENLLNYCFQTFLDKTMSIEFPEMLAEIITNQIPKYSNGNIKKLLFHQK

CC1(C)CNC(=O)c2sc(N3CCOCC3)nc2C1
inactive: activity change, negative = inhibition [1] -10.8% | activity change, negative = inhibition [2] 26.7% | activity, negative = inhibition [3] 3.19% | Potency [4] > 20.6 µM

CC(=O)Nc1n[nH]c(S(=O)(=O)Cc2ccc(Cl)cc2Cl)n1
inactive: activity change, negative = inhibition [1] -2.5% | activity change, negative = inhibition [2] 4.1% | activity, negative = inhibition [3] 3.27% | Potency [4] > 20.6 µM

CCOc1ccc(N=C(NC#N)SCC(=O)NC2CC2)cc1
inactive: activity change, negative = inhibition [1] -3.71% | activity change, negative = inhibition [2] -22.1% | activity, negative = inhibition [3] -16.7% | Potency [4] > 20.6 µM

CCC(=NC(CC)CO)C1=C(O)CC(C)(C)CC1=O (configuration not stated)
inactive: activity change, negative = inhibition [1] 16.1% | activity change, negative = inhibition [2] -5.13% | activity, negative = inhibition [3] 12.8% | Potency [4] > 20.6 µM

COC(=O)CC1=C(C(=O)OC)C(c2cccc(OCC(N)=O)c2)C(C#N)=C(N)O1 (configuration not stated)
inactive: activity change, negative = inhibition [1] 26.1% | activity change, negative = inhibition [2] -17.4% | activity, negative = inhibition [3] 6.6% | Potency [4] > 20.6 µM

O=C1CC(NCc2ccc3c(c2)OCO3)C(=O)N1Cc1ccc2c(c1)OCO2 (configuration not stated)
inactive: activity change, negative = inhibition [1] -14.2% | activity change, negative = inhibition [2] 15.6% | activity, negative = inhibition [3] -1.08% | Potency [4] > 20.6 µM

Cc1cc(=O)oc2ccc(OCC(=O)N3CCc4ccccc43)cc12
inactive: activity change, negative = inhibition [1] 2.4% | activity change, negative = inhibition [2] -12% | activity, negative = inhibition [3] 11.2% | Potency [4] > 20.6 µM

CCOc1ccc(C2CC(c3ccccc3)Nc3nc(N)nn32)cc1 (configuration not stated)
inactive: activity change, negative = inhibition [1] -4.28% | activity change, negative = inhibition [2] 6.92% | activity, negative = inhibition [3] -1.31% | Potency [4] > 20.6 µM

COc1ccccc1N(Cc1cc2cccc(C)c2[nH]c1=O)C(=O)C(C)C
inactive: activity change, negative = inhibition [1] -14.8% | activity change, negative = inhibition [2] 11.3% | activity, negative = inhibition [3] -8.46% | Potency [4] > 20.6 µM

Cc1c(NC(=O)C(CC(=O)O)NCc2ccco2)c(=O)n(-c2ccccc2)n1C (configuration not stated)
inactive: activity change, negative = inhibition [1] -3.94% | activity change, negative = inhibition [2] 5.18% | activity, negative = inhibition [3] 1.34% | Potency [4] > 20.6 µM

CCOC(=O)C1=C(N)n2c(s/c(=C\c3ccco3)c2=O)=C(C(=O)OC(C)C)C1c1ccco1 (configuration not stated)
inactive: activity change, negative = inhibition [1] 9.43% | activity change, negative = inhibition [2] -23.7% | activity, negative = inhibition [3] 4.26% | Potency [4] > 20.6 µM

CCOc1ccc(C2/C(=C(/O)c3ccc(OC)cc3)C(=O)C(=O)N2c2cc(C)on2)cc1OC (configuration not stated)
inactive: activity change, negative = inhibition [1] -11.1% | activity change, negative = inhibition [2] -0.187% | activity, negative = inhibition [3] -9.83% | Potency [4] > 20.6 µM

CC(C)c1cc(NCCN2CCOCC2)n2c(nc3ccccc32)c1C#N
inactive: activity change, negative = inhibition [1] -4.92% | activity change, negative = inhibition [2] 6.15% | activity, negative = inhibition [3] 9.84% | Potency [4] > 20.6 µM

CC(C)Cc1nc(N2CCOCC2)c(C#N)c2c1COC(C)(C)C2
inactive: activity change, negative = inhibition [1] 0.834% | activity change, negative = inhibition [2] -9.76% | activity, negative = inhibition [3] 4.57% | Potency [4] > 20.6 µM

Cn1c(=O)c2c(nc(NCc3ccc4c(c3)OCO4)n2Cc2ccccc2Cl)n(C)c1=O
inactive: activity change, negative = inhibition [1] -22.3% | activity change, negative = inhibition [2] -8.43% | activity, negative = inhibition [3] -2.58% | Potency [4] > 20.6 µM

CC1(C)SC2[C@H](NC(=O)C(NC(=O)N3CCNC3=O)c3ccccc3)C(=O)N2C1C(=O)O (some centres not stated)
inactive: activity change, negative = inhibition [1] -0.219% | activity change, negative = inhibition [2] 7.62% | activity, negative = inhibition [3] 1.47% | Potency [4] > 20.6 µM

Cc1occc(=O)c1OC(=O)Nc1ccccc1
inactive: activity change, negative = inhibition [1] 9.9% | activity change, negative = inhibition [2] 1.25% | activity, negative = inhibition [3] 7.55% | Potency [4] > 20.6 µM

O=C(c1ccco1)N1CCN(CCOCCOc2cccc3ccccc23)CC1
inactive: activity change, negative = inhibition [1] 1.08% | activity change, negative = inhibition [2] -2.55% | activity, negative = inhibition [3] -10% | Potency [4] > 20.6 µM

CCOC(=O)C1=C(CSc2nc(C)cc(C)c2C#N)OC(N)=C(C#N)C1c1cccs1 (configuration not stated)
inactive: activity change, negative = inhibition [1] 18.8% | activity change, negative = inhibition [2] -27.2% | activity, negative = inhibition [3] -6.58% | Potency [4] > 20.6 µM

CCn1nc(NC(=O)c2cccnc2)c2cc3ccccc3nc21
inactive: activity change, negative = inhibition [1] -12.7% | activity change, negative = inhibition [2] 9.22% | activity, negative = inhibition [3] -4.62% | Potency [4] > 20.6 µM

COc1ccc2[nH]c(C)c(C(=O)CN3CC(C)OC(C)C3)c2c1 (configuration not stated)
inactive: activity change, negative = inhibition [1] 0.748% | activity change, negative = inhibition [2] -1.69% | activity, negative = inhibition [3] 2.01% | Potency [4] > 20.6 µM

O=c1c(C=NCCCn2ccnc2)c(-c2ccccc2)[nH]n1-c1nc2ccccc2s1
inactive: activity change, negative = inhibition [1] -0.182% | activity change, negative = inhibition [2] -18.1% | activity, negative = inhibition [3] -15.5% | Potency [4] > 20.6 µM

CCNc1nc(Oc2ccccc2)nc(OC(C)C(=O)OCC)n1 (configuration not stated)
inactive: activity change, negative = inhibition [1] -1.07% | activity change, negative = inhibition [2] 6.54% | activity, negative = inhibition [3] 1.47% | Potency [4] > 20.6 µM
